Data on seven compounds can be found in PubChem BioAssay (NCATS).

The nature of assay [1]: Cytometric Cell-Based qHTS for Inhibitors of the mTORC1 Signaling Pathway in MEF (Tsc2-/-, p53-/-) Cells (AID 2660).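 Note: Tsc2 and p53 null MEFs carrying empty vector with compound for 24 h; percent of cells above a phospho-rpS6 to PI ratio cutoff in each well; series mostly up to about 38 µM.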 An outline of the steps:
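Cells are plated, treated with compound for 24 hrs at 37 degree Celsius, then fixed, blocked and immunostained for phospho-rpS6 Ser235/236. Propidium iodide counterstain follows. Per-well % positive cells is derived from the PI-normalized phospho-S6 signal.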

Assay [2] is described as follows: High Content Imaging Cell-Based qHTS for Inhibitors of the mTORC1 Signaling Pathway in MEF (Tsc2-/-, p53-/-) Cells (AID 2666).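 Note: percent of cells scored positive for phospho-rpS6 Ser235/236 immunostaining by imaging.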 The method, boiled down: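 MEF Tsc2-/- p53-/- (empty vector), DMEM/10% FBS; cpd 24 h 37 °C; PFA fix, Alexa-488 p-rpS6 S235/236 Ab, Hoechst; imaged; rapamycin-defined inhibition; % positive cells/well.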
A general note: qHTS replaces the single test concentration by a dilution series.

Assay [3] is described as follows: High Content Imaging Cell-Based qHTS for Inhibitors of the mTORC1 Signaling Pathway in MEF Cells (AID 2667).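 Note: Tsc2-/- p53-/- MEFs stably re-expressing wild-type Tsc2 exposed 24 h; series mostly up to about 38 µM.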 The method, boiled down:
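Read-out is the share of phospho-rpS6-positive cells per well, from Hoechst-normalized Alexa-488 Ser235/236 staining imaged on IN Cell. Cells: WT Tsc2-expressing Tsc2-/-, p53-/- MEFs exposed to compound for 24 hrs.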

The nature of assay [4]: Cytometry Cell-Based qHTS for Inhibitors of the mTORC1 Signaling Pathway in MEF cells (AID 2668).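 Note: Tsc2-/- p53-/- mouse embryonic fibroblasts stably re-expressing wild-type Tsc2; percent cells positive for phospho-rpS6 Ser235/236 relative to propidium iodide stain; series mostly up to about 38 µM.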 An outline of the steps: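 Tsc2-/-, p53-/- MEFs re-expressing WT Tsc2; cpd 24 hrs, 37 degree Celsius; PFA fix, Alexa-488 p-rpS6 (Ser235/236) Ab 2 hrs RT, PI counterstain; Acumen 488nm scan; p-S6/PI ratio → % positive cells; PI count = viability.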
Assay [5] deals with Ubiquitin carboxyl-terminal hydrolase 2 (Homo sapiens) (UniProt O75604). Put plainly: qHTS Validation Assay for Inhibitors of Ubiquitin-specific Protease USP2a Using CHOP2 as the Reporter (AID 463106). Note: potency is the fitted concentration of half-maximal effect. The method, boiled down: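 Fluorescence read-out at Ex 485nm/Em 531nm after 60min RT, following addition of 25nM Ub-CHOP2 plus 25nM reporter substrate to USP2 core (10nM) pretreated 30min with compound. Data normalized to NEM full inhibition; concentration-response curves fitted.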

Assay [6] concerns the target DNA polymerase III PolC-type (Bacillus subtilis (strain 168)) (UniProt P13267). Description: qHTS Validation Assay for the Inhibitors of DNA Replication in Gram-Positive Bacteria (AID 485295).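 Note: reconstituted holoenzyme with PolC plus beta clamp SSB and primase; PicoGreen fluorescence of double-stranded DNA made on primed circular M13 template; series mostly up to about 57 µM.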 An outline of the steps: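 First, compound is mixed with the reconstituted replication complex and held at room temperature. Next, circular single-stranded M13Gori with nucleotides starts synthesis. Finally, PicoGreen in EDTA halts the reaction and stains double-stranded product for fluorescence reading.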

Assay [7] addresses Tumor susceptibility gene 101 protein (Homo sapiens) (UniProt Q99816). Put plainly: qHTS Validation Assay for Iinhibitors of HIV-1 Budding by Blocking the Interaction of PTAP/TSG101 (AID 485342; calls by dose curve). The method, boiled down: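 Binding of a FITC-tagged PTAP-motif peptide (50 nM) to the Tsg101 binding domain (10 uM) is monitored by fluorescence polarization. Compounds are pin-delivered before peptide addition, and incubation runs 20 min at room temperature.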

Assay [8] addresses Beta-2 adrenergic receptor (Homo sapiens) (UniProt P07550). Put plainly: qHTS validation assay of beta-arrestin-biased ligands of beta2-adrenergic receptor (AID 485366). An outline of the steps:
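Compound series up to 46 microM applied to beta2-AR/beta-arrestin Tango cells, 18 hr, 37 degrees C, 5% CO2. Read-out: tTA-driven luciferase luminescence, converted to %Activity; concentration-response curves assigned curve classes.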

Assay [9] has as its target ATP-dependent 6-phosphofructokinase (Trypanosoma brucei brucei) (UniProt O15648). Put plainly: qHTS Validation Assay to Find Inhibitors of T. brucei phosphofructokinase (AID 485368). Note: potency is the fitted concentration of half-maximal effect. The method, boiled down:
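qHTS format, up to 57 uM. PFK 1.25 nM; F6P 0.5 mM; ATP 0.1 mM; 5 mM MgCl2, 0.01% Tween20, 0.1% BSA; 0.1 M TEA pH 8.0; 45 min RT; ADP-Glo readout; no-enzyme control = full inhibition.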

Assay [10] can be described thus: Quantitative high throughput screen for delayed death inhibitors of the malarial parasite plastid, 96 hour incubation (AID 488745).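 Note: luciferase-expressing P. falciparum in erythrocytes at 2% hematocrit and 0.1% parasitemia; series mostly up to about 29 µM; nearly all actives have a fitted effect of over 70% in size.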 An outline of the steps:
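Luciferase-expressing P. falciparum, infected RBCs 2% Hct/0.1% parasitemia (final); 96 h cpd exposure, 37 C, 5% CO2; RPMI 1640 + 0.5% Albumax, bicarbonate, gentamycin. Readout: luminescence loss = growth inhibition.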

A short description of assay [11]: Quantitative high throughput screen for delayed death inhibitors of the malarial parasite plastid, 48 hour incubation (AID 488752). Note: nearly all actives have a fitted effect of over 65% in size. The method, boiled down: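 Luciferase-expressing P. falciparum in RBCs, 2% Hct, 0.1% parasitemia final; RPMI 1640 + 0.5% Albumax; 48 h, 37 C, 5% CO2; luminescence readout, signal drop = growth inhibition.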
The target in assay [12] is Thioredoxin reductase 1, cytoplasmic (Rattus norvegicus) (UniProt O89049). Description: qHTS Assay for Substrates of Mammalian Selenoprotein Thioredoxin Reductase 1 (TrxR1) (AID 488772).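 Note: series mostly up to about 57 µM; a drop in NADPH fluorescence below the no-compound background marks a TrxR1 substrate.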 The method, boiled down:
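In this dual-purpose format, potential substrates are identified from the first fluorescence read after selenite addition, not from the 8-minute delta. Rat enzyme is preincubated with NADPH and then with compound at ~22 deg C.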

The target is the same in assay [13]. Put plainly: qHTS Assay for Inhibitors of Mammalian Selenoprotein Thioredoxin Reductase 1 (TrxR1) (AID 488773). Note: nearly all actives have a fitted effect of over 40% in size. Note: potency is the fitted concentration of half-maximal effect. As to conditions: Potency: inhibition. An outline of the steps:
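Inhibition is scored from the loss of NADPH fluorescence between first and last reads of an 8-min kinetic run. Selenite (400 uM) was the substrate, added after 15 min compound preincubation at room temperature.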

The target of assay [14] is Flap endonuclease 1 (Homo sapiens) (UniProt P39748). Description: qHTS Validation Assay for the Inhibitors of Human Flap endonuclease 1 (FEN1) (AID 488816). Note: potency is the fitted concentration of half-maximal effect. The method, boiled down:
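Enzyme reagent 10 nM; cpds pinned; 15 min RT preinc.; substrate 50 nM final; reads t=0 and 15 min; no-enzyme buffer wells as neg. control; normalized data, 4-parameter Hill fit.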

Assay [15] deals with M-phase phosphoprotein 8 (Homo sapiens) (UniProt Q99549). Description: qHTS Validation Assay for Inhibitors for MPP8 Chromodomain Interactions with Methylated Histone Tails (AID 488949). Note: nearly all actives have a fitted effect of over 55% in size. Note: potency is the fitted concentration of half-maximal effect. An outline of the steps: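 50 nM MPP8 + 50 nM b-H3K9me3 peptide, PBS pH 7.4/0.01% Tween-20, 30 min RT; + cpd 30 min RT; + AlphaScreen donor/Ni-chelate acceptor beads 10 ug/mL final, 30 min dark; luminescence read.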

Assay [16] deals with Chromobox protein homolog 1 (Homo sapiens) (UniProt P83916). Put plainly: qHTS Validation Assay for Inhibitors of HP1-beta Chromodomain Interactions with Methylated Histone Tails (AID 488953). Note: nearly all actives have a fitted effect of over 50% in size. Note: potency is the fitted concentration of half-maximal effect. The method, boiled down:
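AlphaScreen proximity readout: streptavidin donor and Ni-chelate acceptor beads, 10 ug/mL final, 30 min dark, RT. Complex of 50 nM HP1-beta and 50 nM b-H3(1-18)K9me3 formed 30 min, then compound-treated 30 min; PBS pH 7.4/0.01% Tween-20.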

Assay [17] can be described thus: qHTS Validation Assay to Find Inhibitors of Chronic Active B-Cell Receptor Signaling (AID 485345; active = well fitted curve in the direction sought with a large enough effect in the main read-out, with a control signal flat, not every such curve was filed as active). The method, boiled down:
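TMD8 ABC-DLBCL cells stably carrying doxycycline-inducible IkappaBalpha–green luciferase fusion plus unfused red luciferase; compounds 46 uM to 3 nM, 4 h at 37C with doxycycline. Corrected green/red luminescence ratio normalized to 10 uM MG-132 and basal cell wells; curves fitted.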

The structures appear in SMILES notation. Results filed as inconclusive are left out. The source made the active and inactive calls. Unless noted, calls come from the whole dose curve; as a rule, active = well fitted curve in the direction sought with a large enough effect; inconclusive = small, poorly fitted or top-dose-only effect, or another doubt; inactive = no such curve, though single readings can be large; an effect the other way counts as inactive or inconclusive.

Chromobox protein homolog 1 (Homo sapiens), sequence (P83916 whole entry, looked up): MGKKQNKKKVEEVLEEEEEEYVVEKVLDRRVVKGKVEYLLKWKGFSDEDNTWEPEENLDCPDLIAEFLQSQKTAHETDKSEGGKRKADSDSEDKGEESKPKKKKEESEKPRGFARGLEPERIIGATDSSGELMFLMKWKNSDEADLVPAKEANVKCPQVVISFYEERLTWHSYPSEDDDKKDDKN
Beta-2 adrenergic receptor (Homo sapiens), sequence (P07550 whole entry, looked up): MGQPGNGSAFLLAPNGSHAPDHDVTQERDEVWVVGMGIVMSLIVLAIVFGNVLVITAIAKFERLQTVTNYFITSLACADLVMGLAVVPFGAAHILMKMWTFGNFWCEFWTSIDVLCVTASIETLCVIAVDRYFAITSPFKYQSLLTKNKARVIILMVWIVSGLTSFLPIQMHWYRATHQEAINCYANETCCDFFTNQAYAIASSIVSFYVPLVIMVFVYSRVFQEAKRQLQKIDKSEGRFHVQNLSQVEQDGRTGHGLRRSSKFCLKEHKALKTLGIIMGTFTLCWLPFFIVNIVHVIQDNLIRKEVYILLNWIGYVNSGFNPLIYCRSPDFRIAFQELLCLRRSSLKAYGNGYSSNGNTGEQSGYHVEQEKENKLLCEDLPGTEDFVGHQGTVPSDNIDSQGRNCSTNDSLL
Thioredoxin reductase 1, cytoplasmic (Rattus norvegicus), sequence (O89049 whole entry, looked up): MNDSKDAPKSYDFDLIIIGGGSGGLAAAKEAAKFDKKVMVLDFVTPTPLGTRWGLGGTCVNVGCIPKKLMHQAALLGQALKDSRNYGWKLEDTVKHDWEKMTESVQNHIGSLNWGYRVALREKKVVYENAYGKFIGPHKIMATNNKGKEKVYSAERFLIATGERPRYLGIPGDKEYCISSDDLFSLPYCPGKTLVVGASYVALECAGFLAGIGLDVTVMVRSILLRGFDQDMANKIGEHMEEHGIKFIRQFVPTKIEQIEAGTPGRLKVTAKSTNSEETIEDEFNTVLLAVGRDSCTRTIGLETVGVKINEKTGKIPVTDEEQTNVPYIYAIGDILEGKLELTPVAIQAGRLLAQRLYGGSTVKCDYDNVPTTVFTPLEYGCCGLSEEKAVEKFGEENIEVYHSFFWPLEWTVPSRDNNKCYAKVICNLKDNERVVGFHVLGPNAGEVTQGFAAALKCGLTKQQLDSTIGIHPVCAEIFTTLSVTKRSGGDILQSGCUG
Tumor susceptibility gene 101 protein (Homo sapiens), sequence (Q99816 whole entry, looked up, the tested form may be a part): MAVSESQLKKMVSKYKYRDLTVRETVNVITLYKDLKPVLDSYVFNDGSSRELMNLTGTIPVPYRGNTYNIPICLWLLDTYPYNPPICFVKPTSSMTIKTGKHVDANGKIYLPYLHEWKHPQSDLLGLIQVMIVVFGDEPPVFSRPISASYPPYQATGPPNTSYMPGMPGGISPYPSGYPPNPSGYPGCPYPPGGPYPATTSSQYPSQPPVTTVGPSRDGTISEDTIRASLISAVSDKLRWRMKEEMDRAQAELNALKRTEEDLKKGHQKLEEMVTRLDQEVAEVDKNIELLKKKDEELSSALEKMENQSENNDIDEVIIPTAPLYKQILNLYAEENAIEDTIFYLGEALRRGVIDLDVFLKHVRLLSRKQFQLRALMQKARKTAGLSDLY
Flap endonuclease 1 (Homo sapiens), sequence (P39748 whole entry, looked up): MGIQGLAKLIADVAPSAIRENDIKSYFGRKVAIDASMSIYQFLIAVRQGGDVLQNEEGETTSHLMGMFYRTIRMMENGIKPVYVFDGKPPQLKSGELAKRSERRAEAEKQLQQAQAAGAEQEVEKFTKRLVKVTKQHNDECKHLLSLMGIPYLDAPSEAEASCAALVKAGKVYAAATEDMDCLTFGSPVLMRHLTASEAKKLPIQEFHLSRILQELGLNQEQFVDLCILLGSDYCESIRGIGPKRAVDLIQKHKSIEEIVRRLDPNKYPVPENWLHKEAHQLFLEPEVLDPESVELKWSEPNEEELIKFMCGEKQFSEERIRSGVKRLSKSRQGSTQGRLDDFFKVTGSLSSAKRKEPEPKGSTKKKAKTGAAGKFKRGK
M-phase phosphoprotein 8 (Homo sapiens), sequence (Q99549 whole entry, looked up): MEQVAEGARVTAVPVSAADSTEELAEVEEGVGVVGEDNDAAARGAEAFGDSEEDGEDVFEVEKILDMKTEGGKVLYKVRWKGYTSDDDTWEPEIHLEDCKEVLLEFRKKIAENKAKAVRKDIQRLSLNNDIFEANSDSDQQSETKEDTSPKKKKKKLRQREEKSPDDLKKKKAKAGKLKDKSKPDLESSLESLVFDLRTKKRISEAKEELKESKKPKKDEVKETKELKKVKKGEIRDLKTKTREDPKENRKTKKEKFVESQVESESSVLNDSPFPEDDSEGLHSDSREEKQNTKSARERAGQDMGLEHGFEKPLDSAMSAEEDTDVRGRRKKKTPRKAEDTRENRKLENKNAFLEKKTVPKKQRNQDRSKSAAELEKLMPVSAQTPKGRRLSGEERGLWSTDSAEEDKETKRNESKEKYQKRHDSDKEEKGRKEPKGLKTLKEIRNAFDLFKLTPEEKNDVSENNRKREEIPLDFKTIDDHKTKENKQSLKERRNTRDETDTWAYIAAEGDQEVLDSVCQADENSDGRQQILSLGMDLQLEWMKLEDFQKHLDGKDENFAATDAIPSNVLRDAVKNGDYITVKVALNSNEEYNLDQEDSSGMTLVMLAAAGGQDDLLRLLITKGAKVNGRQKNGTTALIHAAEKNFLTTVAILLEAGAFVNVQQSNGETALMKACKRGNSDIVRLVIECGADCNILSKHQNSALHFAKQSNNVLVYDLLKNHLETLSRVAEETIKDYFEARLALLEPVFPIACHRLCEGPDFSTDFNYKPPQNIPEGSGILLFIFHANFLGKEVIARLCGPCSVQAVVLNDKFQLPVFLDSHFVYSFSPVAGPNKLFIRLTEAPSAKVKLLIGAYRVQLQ
Ubiquitin carboxyl-terminal hydrolase 2 (Homo sapiens), sequence (O75604 whole entry, looked up): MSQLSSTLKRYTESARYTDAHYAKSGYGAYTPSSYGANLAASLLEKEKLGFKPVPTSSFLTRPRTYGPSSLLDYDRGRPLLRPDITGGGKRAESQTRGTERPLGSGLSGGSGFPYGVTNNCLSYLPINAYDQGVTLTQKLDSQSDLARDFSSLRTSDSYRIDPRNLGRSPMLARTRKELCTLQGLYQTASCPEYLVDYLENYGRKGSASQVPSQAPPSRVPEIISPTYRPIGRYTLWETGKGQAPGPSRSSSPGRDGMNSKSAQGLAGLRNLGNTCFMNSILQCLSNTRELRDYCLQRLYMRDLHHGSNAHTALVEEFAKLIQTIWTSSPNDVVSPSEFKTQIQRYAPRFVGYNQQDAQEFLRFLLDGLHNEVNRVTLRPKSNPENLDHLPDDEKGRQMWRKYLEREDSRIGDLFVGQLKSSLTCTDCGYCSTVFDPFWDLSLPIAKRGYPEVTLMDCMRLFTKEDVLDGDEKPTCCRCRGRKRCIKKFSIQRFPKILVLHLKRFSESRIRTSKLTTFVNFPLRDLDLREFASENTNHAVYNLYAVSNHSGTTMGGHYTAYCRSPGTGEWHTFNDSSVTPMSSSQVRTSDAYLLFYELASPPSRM
DNA polymerase III PolC-type (Bacillus subtilis (strain 168)), sequence (P13267 whole entry, looked up): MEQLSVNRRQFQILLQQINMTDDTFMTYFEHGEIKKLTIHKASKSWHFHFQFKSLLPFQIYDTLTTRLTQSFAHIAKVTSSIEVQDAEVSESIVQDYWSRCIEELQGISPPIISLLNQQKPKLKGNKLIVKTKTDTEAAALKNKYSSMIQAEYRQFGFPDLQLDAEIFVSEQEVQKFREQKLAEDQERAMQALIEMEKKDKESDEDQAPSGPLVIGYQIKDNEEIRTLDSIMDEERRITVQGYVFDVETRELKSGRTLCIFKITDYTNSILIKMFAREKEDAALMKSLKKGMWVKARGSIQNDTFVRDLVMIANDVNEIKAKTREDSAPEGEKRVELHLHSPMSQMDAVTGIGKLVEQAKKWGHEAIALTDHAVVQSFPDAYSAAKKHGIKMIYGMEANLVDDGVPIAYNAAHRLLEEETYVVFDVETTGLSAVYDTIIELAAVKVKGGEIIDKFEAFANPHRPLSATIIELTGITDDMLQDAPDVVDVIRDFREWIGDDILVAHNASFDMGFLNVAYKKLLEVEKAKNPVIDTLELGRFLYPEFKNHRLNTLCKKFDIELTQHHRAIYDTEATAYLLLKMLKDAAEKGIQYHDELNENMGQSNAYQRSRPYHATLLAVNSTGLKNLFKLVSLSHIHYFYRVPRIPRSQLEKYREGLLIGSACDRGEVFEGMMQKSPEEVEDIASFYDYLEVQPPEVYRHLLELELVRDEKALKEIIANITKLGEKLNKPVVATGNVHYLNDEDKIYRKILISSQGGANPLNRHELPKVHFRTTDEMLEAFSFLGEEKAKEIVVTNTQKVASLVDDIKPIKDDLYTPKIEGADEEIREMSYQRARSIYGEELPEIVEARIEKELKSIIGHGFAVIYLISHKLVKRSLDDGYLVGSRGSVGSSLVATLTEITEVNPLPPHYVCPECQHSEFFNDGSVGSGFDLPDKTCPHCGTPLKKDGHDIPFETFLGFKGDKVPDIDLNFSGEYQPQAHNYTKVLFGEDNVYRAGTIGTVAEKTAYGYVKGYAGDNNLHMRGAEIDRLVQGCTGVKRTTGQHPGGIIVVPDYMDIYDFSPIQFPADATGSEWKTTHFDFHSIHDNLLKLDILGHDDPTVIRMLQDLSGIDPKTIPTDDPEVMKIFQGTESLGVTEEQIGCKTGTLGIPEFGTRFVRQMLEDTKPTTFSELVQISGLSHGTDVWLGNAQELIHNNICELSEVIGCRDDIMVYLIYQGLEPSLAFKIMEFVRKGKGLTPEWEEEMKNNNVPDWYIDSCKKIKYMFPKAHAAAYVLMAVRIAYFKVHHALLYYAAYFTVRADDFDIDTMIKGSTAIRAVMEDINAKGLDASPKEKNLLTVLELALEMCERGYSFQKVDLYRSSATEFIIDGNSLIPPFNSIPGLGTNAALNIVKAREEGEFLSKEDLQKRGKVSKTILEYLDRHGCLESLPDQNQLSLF

As for `CCCCCCCCCCCCCCCC(=O)OC(CC(=O)O)C[N+](C)(C)C` (configuration not stated), the compound was classed as inactive in assay [1], in assay [7] and in assay [8]. For the same compound, the Potency entry in assay [2], in [3], in assay [4], in assay [5], in [6] and in [9] was “inactive” in each case. Besides, the Potency result in assay [10], in assay [11], in assay [12], in assay [13], in [14] and in [15] was “inactive” each time. Moreover, in assay [16], the Potency result was “inactive”.
With `OCC1O[C@H]([S-])[C@H](O)[C@@H](O)[C@@H]1O.[Au+]` (some centres not stated), the call in assay [1], in assay [7] and in [8] was inactive. Further, the Potency result in assay [2], in [3], in assay [4], in assay [6] and in [12] was “inactive” in each case. The Potency was 18500 nM (active) in assay [5]; 2690 nM (active) in assay [9]; 75.2 nM (active) in assay [13]; 1500 nM (active) in assay [14]; 1500 nM (active) in assay [15]; 2000 nM (active) in [16].
Turning to `CCNC(=O)[C@H]1O[C@@H](n2cnc3c(N)nc(NCCc4ccc(CCC(=O)O)cc4)nc32)[C@H](O)[C@@H]1O`, the outcome in assay [1], in [7] and in assay [8] was inactive. The Potency entry in assay [2], in assay [3], in assay [4], in assay [5], in [6] and in assay [12] was “inactive” each time. Also, the Potency result in assay [13], in [14], in assay [15] and in assay [16] was “inactive” in each case.
As to `CNC(=O)[C@H]1O[C@@H](n2cnc3c(NCc4cccc(I)c4)ncnc32)[C@H](O)[C@@H]1O`, the call in assay [1], in [7] and in assay [8] was inactive. For the same compound, the Potency result in assay [2], in assay [3], in [4], in assay [5], in assay [6] and in [12] was “inactive” throughout. For the same compound, the Potency result in [14] and in [15] was “inactive” throughout.
As to `NCC1OC(O[C@H]2[C@H](O)[C@@H](OC3C(O)C(N)CC(N)C3OC3OC(CO)C(O)C(O)C3N)O[C@@H]2CO)C(N)C(O)C1O` (some centres not stated), the compound was called inactive in assay [1], in assay [7], in assay [17] and in [8]. For the same compound, the Potency entry in assay [2], in assay [3], in assay [4], in assay [5], in assay [6] and in [12] was “inactive” each time. In addition, the Potency entry in assay [13], in [14], in assay [15] and in [16] was “inactive” throughout.
In the case of `CC(C)CC(NP(=O)(O)O[C@@H]1O[C@@H](C)[C@H](O)[C@@H](O)[C@H]1O)C(=O)NC(Cc1c[nH]c2ccccc12)C(=O)O` (some centres not stated), the compound was called inactive in [1], in assay [7], in assay [17] and in assay [8]. The Potency result in assay [2], in assay [3], in [4], in [5], in assay [6] and in assay [12] was “inactive” in each case. Further, the Potency result in assay [13] and in assay [16] was “inactive” each time.
Take `Nc1nc(SCc2ccc([N+](=O)[O-])cc2)c2ncn([C@@H]3O[C@H](CO)[C@@H](O)[C@H]3O)c2n1`: the result in assay [1], in [7] and in [8] was inactive. The Potency entry in assay [2], in assay [3], in assay [4], in [5], in assay [6] and in [13] was “inactive” throughout. The Potency result in assay [14], in assay [15] and in assay [16] was “inactive” throughout.
